Bioassay records as filed in PubChem.
CYP2C9 act – human CYP2C9 activators, primary screen, biochemical, luminescence | actives 1.4% (n = 96,000) | recombinant CYP2C9, luciferin-H conversion; active compounds read high; factor 1 = untreated enzyme, 0 = blocked | activation factor at 5 µM;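 active = activation factor of 2 or more for CYP2C9 at a 5 µM dose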;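 note: 0 = sulfaphenazole-blocked wells and 1 = vehicle-only wells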
CYP2C9 inhib – blockers of cytochrome P450 2C9 activity – biochemical, luminescence, ADME assay, primary screen. actives 20% (n = 96,000). P11712. AID 777, 2007. CYP2C9 Supersomes, luciferin-H conversion. inhibition, % at 5 µM;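 active = blocking of liver enzyme CYP2C9 beyond about 50% at 5 µM, limit read from the data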
sEH activator – soluble epoxide hydrolase activators, primary screen, biochemical, human sEH; AID 717, 2007; activation, % at 2 µM; actives 0.04% (n = 91,000); purified human sEH enzymatic activity, activator screen; Bifunctional epoxide hydrolase 2 (Homo sapiens), P34913; in the data active = activation above about 37%
Target sequence (P34913 whole entry, looked up): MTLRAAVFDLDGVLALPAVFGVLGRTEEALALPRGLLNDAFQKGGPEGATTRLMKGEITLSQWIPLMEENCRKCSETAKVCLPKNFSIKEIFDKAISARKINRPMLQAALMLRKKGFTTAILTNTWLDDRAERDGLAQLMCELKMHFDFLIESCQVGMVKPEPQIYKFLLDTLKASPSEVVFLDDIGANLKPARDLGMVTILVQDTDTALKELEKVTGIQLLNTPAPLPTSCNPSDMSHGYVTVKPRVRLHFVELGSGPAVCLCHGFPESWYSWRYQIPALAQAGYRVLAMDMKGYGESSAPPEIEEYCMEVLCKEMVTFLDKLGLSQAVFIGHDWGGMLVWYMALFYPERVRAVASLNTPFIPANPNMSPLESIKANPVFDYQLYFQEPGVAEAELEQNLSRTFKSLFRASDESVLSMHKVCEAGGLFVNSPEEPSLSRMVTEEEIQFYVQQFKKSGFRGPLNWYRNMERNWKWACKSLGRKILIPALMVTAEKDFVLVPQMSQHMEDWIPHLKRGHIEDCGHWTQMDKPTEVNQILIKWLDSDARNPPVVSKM
sEH inh – soluble epoxide hydrolase inhibitors, primary screen, biochemical, human sEH. actives 0.34% (n = 91,000). Bifunctional epoxide hydrolase 2 (Homo sapiens), P34913. recombinant human sEH enzymatic activity assay. inhibition, % at 2 µM; in the data active = inhibition above about 80%
CYP2C19 act – human CYP2C19 activators, primary screen, biochemical, luminescence | Cytochrome P450 2C19 (Homo sapiens), P33261 | recombinant CYP2C19, luciferin-H EGE luminescence; active compounds read high; 0 = fully inhibited enzyme, 1 = untreated enzyme | activation factor at 5 µM | 96,000 tested, under 10 active | AID 1025, 2008;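 active = activation factor of at least 2 at 5 µM in the primary screen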;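 note: 0 = wells with 2.5 mM tranylcypromine and 1 = vehicle-only wells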
CYP2C19 inhib – blockers of cytochrome P450 2C19 activity – biochemical, luminescence, ADME assay, primary screen | CYP2C19 Supersomes, luciferin-H EGE luminescence, 30 min | P33261 | actives 21% (n = 96,000) | inhibition, % at 5 µM;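 active = CYP2C19 inhibition above a set limit at 5 µM in the primary screen, cut at about 50% in these data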;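 note: plate controls were negative control wells for no effect and 2.5 mM tranylcypromine positive control for full effect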
Active calls of the source: *; / = not tested or not shown. Most compounds without a hit are left out; they make up all but 27% or so of the library.

SMILES	CYP2C9 act	CYP2C9 inhib	sEH activator	sEH inh	CYP2C19 act	CYP2C19 inhib
CS(=O)(=O)N(CC(=O)N1CCCC1)c1cc(Cl)c(Cl)cc1Cl	0.5	45.2	-15.7	13.6	0.1	90.3*
O=C1CCCCCC1C1(O)C(=O)Nc2ccccc21 (stereo not drawn)	1.3	-26.5	-7.5	10.9	1.1	-12.3
CCn1cc(Br)c(C(=O)Nc2ccc(Cl)cc2Cl)n1	0.5	45.8	1.8	-4.7	0.3	74.1*
COc1ccc(S(=O)(=O)N=C2C=C(C)C(=O)C(C)=C2)cc1	1.7	-65.6	-4.5	3.0	0.3	66.1*
CC(C)n1c(SCC(=O)Nc2nc3ccccc3s2)nc2c1c(=O)n(C)c(=O)n2C	/	/	9.0	-11.1	/	/
CCOC(=O)N1CCN(C(=O)c2cn(CCOC)c(=O)c3c2c2ccccc2n3C)CC1	1	-1.9	-7.6	6.0	1.1	-9.7
CCC(=O)Nc1nc2nc(C)cc(=O)n2[nH]1	1	-3.1	2.5	-2.5	1	3.4
O=c1cc(NCc2ccccc2)c2ccccc2o1	1	-1.1	-5.1	8.2	0.3	66.0*
COc1cccc(OCCOc2ccccc2OC(C)C)c1	0.8	21.6	29.7	-30.9	0.1	90.1*
O=c1c2c(nc3c(-c4ccc(Cl)cc4)c[nH]n13)CCCC2	1	-2.7	3.5	-3.9	1.2	-15.5
CCn1c(=N)c(C(=O)NCc2cccnc2)cc2c(=O)n3cccc(C)c3nc21	1.2	-18.6	/	/	1.2	-15.9
COC(=O)CN1C(=O)C2(OCCCO2)c2ccccc21	1.1	-11.8	-4.6	7.4	1	-1.3
O=C(COC(=O)c1cccs1)NC1CCCCC1	0.8	17.5	4.0	-3.2	0.1	92.1*
COc1ccc(N2CCN(c3nc4c(c(=O)n(C)c(=O)n4C)n3CCCc3ccccc3)CC2)cc1	0.8	24.6	/	/	0.9	13.1
CCN(CCNC(=O)c1cc(C)nn1-c1ccccc1)c1ccccc1	0.8	16.5	/	/	0.2	79.4*
O=C(c1ccc(Br)cc1)c1cc([N+](=O)[O-])ccc1N1CCCCC1	0.4	60.7*	2.1	-1.5	0.4	64.9*
CCn1c(SCc2cccc(C(=O)O)c2)nnc1-c1ccccc1	0.9	5.9	4.9	-5.3	1	-0.9
O=C(Oc1ccc(=O)n(-c2ccccc2)n1)c1cccc(Cl)c1	0.9	6.7	3.8	2.1	0.8	15.7
COc1cc(OC)nc(NC(=O)COC(=O)C2CCCCC2)n1	0.7	30.8	-13.5	14.9	0.7	29.3
Cc1ccc(C2NNC(=O)C2NC(=O)c2ccccc2)cc1 (stereo not drawn)	0.8	23.1	-7.6	9.0	0.4	60.4*
O=C(O)c1ccoc1CN1CCCCC1	/	/	-2.5	2.4	/	/
O=C(COC(=O)c1ccc(S(=O)(=O)NCc2ccco2)cc1)Nc1ccccc1OC(F)F	0.2	76.5*	/	/	1	4.8
CC1(C2CC2)NC(=O)NC1=O (stereo not drawn)	1.1	-10.8	9.2	-6.0	1	-3.3
CC(Oc1ccc(Cl)cc1)C(=O)Nc1nccs1 (stereo not drawn)	0.6	37.3	/	/	0.6	40.8
O=C(CSc1cccs1)Nc1ccc2ccccc2c1	0.4	63.8*	-5.6	4.8	0.4	59.6*
SMILES	CYP2C9 act	CYP2C9 inhib	sEH activator	sEH inh	CYP2C19 act	CYP2C19 inhib
COCCCNS(=O)(=O)c1ccc2c(c1)OCCO2	1.5	-50.6	/	/	0.2	78.4*
O=C(CSCc1ccc(Cl)cc1)c1ccco1	0.4	58.4*	/	/	0.3	73.3*
COc1ccc(-c2csc(C)n2)cc1	/	/	7.1	-6.7	/	/
CC(=O)Nc1ccc(S(=O)(=O)Nc2ccc(S(=O)(=O)N3CCCC3)cc2)cc1	/	/	-9.1	14.1	/	/
Cc1cc2ncn(-c3ncnc4sc(C)c(C)c34)c2cc1C	0.2	83.2*	-0.8	1.3	0.1	91.4*
CCn1c(SC(C)C(=O)OC)nnc1-c1c[nH]c2ccccc12 (stereo not drawn)	1.1	-7.3	/	/	0.3	65.5*
Cc1cccc(OCCCC(=O)Nc2nccs2)c1	0.8	23.5	2.0	-2.7	0.2	75.8*
CC(C)(C)c1cc(NS(=O)(=O)c2ccc3c(c2)OCCO3)on1	/	/	4.5	-5.3	/	/
COCCn1nnnc1CN(CCc1ccc(OC)c(OC)c1)Cc1cc2ccc(C)cc2[nH]c1=O	0.4	60.8*	5.5	-6.9	0.4	58.6*
Cc1cccc2cc(COC(=O)c3ccccc3)c(=O)[nH]c12	0.9	7.8	8.7	-9.2	0.8	22.5
Cc1nn(-c2ccccc2)c(C)c1NC(=O)c1ccc(S(=O)(=O)N2CCCC2)cc1	0.4	57.3*	8.3	-8.7	0.9	12.2
COCCNC(=O)CN1C(=O)CSc2cc(S(=O)(=O)N3CCCCCC3)ccc21	/	/	-3.6	2.7	/	/
Cc1nc(Nc2ccc(S(N)(=O)=O)cc2)oc1C	1	0.0	2.1	-1.7	1.1	-11.3
N=C1C(c2nc(-c3ccc(F)cc3)cs2)=C(O)CN1Cc1ccc(Cl)cc1	0.5	53.1*	3.6	-2.1	0.5	45.4
CCOc1ccc(NC(=O)CN2CCN(CC(=O)Nc3cc(OC)cc(OC)c3)CC2)cc1	0.4	59.0*	/	/	0.5	48.0
O=C(NC(=O)N1CCN(c2ccccc2F)CC1)c1ccccc1	0.6	35.2	7.0	-6.4	0.4	60.3*
CCC(=O)N(CC)c1nc(-c2ccc(OC)cc2)cs1	0.8	15.6	2.5	-1.1	0.9	5.0
O=C(Nc1ccc2c(c1)OC1(CCCC1)O2)C1CC1	0.4	63.9*	/	/	0.1	88.2*
COc1cccc(Nc2nc(NCC3CCCO3)c3ccccc3n2)c1 (stereo not drawn)	0.7	28.7	-20.3	22.8	0.9	13.9
O=C(O)c1nc(N2CCCC2)ncc1Cl	0.9	5.9	7.3	-4.0	1	0.9
